This is a sample that favours compounds with a hit; in the whole collection about 1.2% have one here.
RGS7-Gao: human RGS7-Galphao interaction regulation | binding response (% of control), % at 10 µM | P09471 | Multiplexed bead flow cytometry, RGS7-Galphao binding; actives lie on both sides | 220,000 compounds, 0.35% hits | AID 1439; in the data active = binding response below about 49% or above about 150%; inconclusive = no clear call, values can overlap the other calls; inactive = in between;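 also: fluorescent Galphao held in activated GDP-AlF4 state binding bead-coupled RGS7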
Target sequence (P09471 whole entry, looked up): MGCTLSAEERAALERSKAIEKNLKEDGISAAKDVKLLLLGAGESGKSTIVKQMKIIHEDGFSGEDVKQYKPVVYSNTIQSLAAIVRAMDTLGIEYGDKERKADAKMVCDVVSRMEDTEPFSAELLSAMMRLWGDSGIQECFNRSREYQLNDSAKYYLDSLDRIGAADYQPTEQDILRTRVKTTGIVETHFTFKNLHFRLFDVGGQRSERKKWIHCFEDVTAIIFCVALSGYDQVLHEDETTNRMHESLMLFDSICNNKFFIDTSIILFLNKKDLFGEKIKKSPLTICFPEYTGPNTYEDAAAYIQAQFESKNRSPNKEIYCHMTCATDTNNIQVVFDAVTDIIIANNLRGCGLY
Avidin bead fluor: avidin bead compound fluorescence profile; fluorescence (KMESF) at 10 µM; AID 1775; 220,000 compounds, 0.38% hits; Avidin beads, compound fluorescence 488/530 nm, flow cytometry; active compounds read high; in the data active = fluorescence above about 47
GSH fluor: compound fluoresces at 488/530 nm on GSH beads. GSH beads flow cytometry, compound fluorescence 488/530 nm; active compounds read high. fluorescence (KMESF) at 10 µM. 190,000 compounds, 0.25% hits; in the data active = fluorescence above about 89;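 also: glutathione beads carrying GST-tagged Bcl family fusion proteins plus one bare bead set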
RGS8-Gao reg: regulators of human RGS8-Galphao interaction; multiplexed bead flow cytometry, RGS8-Galphao binding; actives lie on both sides; response (percent of control binding), % at 10 µM; 220,000 compounds, 0.34% hits; AID 1423; in the data active = response below about 60% or above about 140%; inactive = in between;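 also: Galphao activated as the GDP aluminium fluoride complex binding bead-coupled RGS8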
RGS16-Gao HTS: modulates binding between human RGS16 and Galphao | O15492+P09471 | bead-based flow cytometry RGS16-Galphao binding, fluorescence; actives lie on both sides | binding response (% of control), % at 10 µM | 220,000 compounds, 0.38% hits | AID 1441; call rule not given here;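 also: Galphao activated by GDP with aluminum fluoride before binding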
Target sequence (O15492 whole entry, looked up): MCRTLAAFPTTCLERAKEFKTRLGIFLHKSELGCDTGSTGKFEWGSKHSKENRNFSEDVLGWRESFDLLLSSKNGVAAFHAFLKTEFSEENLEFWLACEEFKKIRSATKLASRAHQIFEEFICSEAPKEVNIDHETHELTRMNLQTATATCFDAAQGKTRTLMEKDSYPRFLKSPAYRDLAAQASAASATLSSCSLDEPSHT
Target sequence (P09471 whole entry, looked up): as the sequence (P09471 whole entry, looked up) above
RGS4-Gao reg: modulates binding of RGS4 to human Galphao; P09471; Multiplexed bead flow cytometry; actives lie on both sides; binding response (% of control), % at 10 µM; 220,000 compounds, 0.33% hits; in the data active = binding response below about 49% or above about 150%; inactive = in between;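 also: fluorescent Galphao activated with aluminum fluoride binding bead-coupled RGS4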
A number is an active result.

How did COc1ccccc1C(=O)N/C(=C\c1ccc(Br)cc1)C(=O)N1CCCC1 do in these assays?
RGS7-Gao: inconclusive; Avidin bead fluor: inactive; RGS8-Gao reg: inactive; RGS16-Gao HTS: inactive; RGS4-Gao reg: inactive

Results for CC1CC(=O)NN1C(=O)c1ccccc1 (configuration not stated) ?
RGS7-Gao: inconclusive; Avidin bead fluor: inactive; RGS8-Gao reg: inactive; RGS16-Gao HTS: inactive; RGS4-Gao reg: inactive

Results for O=C(CC1C(=O)NCCN1C(=O)Nc1ccccc1)Nc1ccc2c(c1)OCCO2 (configuration not stated) ?
RGS7-Gao: inactive; Avidin bead fluor: 60; GSH fluor: inactive; RGS8-Gao reg: inactive; RGS16-Gao HTS: inactive; RGS4-Gao reg: inactive

Results for CCN(CC)C(=S)Nc1ccc(Cl)c(Cl)c1 ?
RGS7-Gao: inactive; Avidin bead fluor: inactive; GSH fluor: inactive; RGS8-Gao reg: inactive; RGS16-Gao HTS: inactive; RGS4-Gao reg: inactive

Results for O=C1N=C2N(CCN3CCCCC3)c3ccccc3N2/C1=C\c1ccc([N+](=O)[O-])o1 ?
RGS7-Gao: inactive; Avidin bead fluor: inactive; GSH fluor: inactive; RGS8-Gao reg: inactive; RGS16-Gao HTS: inactive; RGS4-Gao reg: inactive

What do the screens show for `O=C(CNc1cccc(S(=O)(=O)N2CCOCC2)c1)N1CCc2ccccc21`?
RGS7-Gao: inconclusive; Avidin bead fluor: inactive; RGS8-Gao reg: inactive; RGS16-Gao HTS: inactive; RGS4-Gao reg: inactive

Results for CCc1nnc(NC(=O)CN2CCN(c3nc(-c4ccccc4)cs3)CC2)s1 ?
RGS7-Gao: inactive; Avidin bead fluor: 47; GSH fluor: inactive; RGS8-Gao reg: inactive; RGS16-Gao HTS: inactive; RGS4-Gao reg: inactive

What do the screens show for `COc1ccc(C(=O)N/N=C(\C)CC(=O)Nc2cccc(C(F)(F)F)c2)cc1`?
RGS7-Gao: inconclusive; Avidin bead fluor: 69; RGS8-Gao reg: inactive; RGS16-Gao HTS: inactive; RGS4-Gao reg: inactive

Results for CCn1c(=O)n(CC(=O)N2CC(C)CC(C)C2)c(=O)c2ccccc21 (configuration not stated) ?
RGS7-Gao: inactive; Avidin bead fluor: inactive; GSH fluor: inactive; RGS8-Gao reg: inactive; RGS16-Gao HTS: inactive; RGS4-Gao reg: inactive

How did CCOC(=O)C1(C)C=C(Nc2ccc(NC(C)=O)cc2)C(=O)N1c1ccc(NC(C)=O)cc1 (configuration not stated) do in these assays?
RGS7-Gao: inconclusive; Avidin bead fluor: inactive; RGS8-Gao reg: inactive; RGS16-Gao HTS: inactive; RGS4-Gao reg: inactive

What do the screens show for `COc1ccc2[nH]c(=O)c(CN(Cc3nnnn3Cc3ccc(F)cc3)CC3CCCO3)cc2c1` (configuration not stated)?
RGS7-Gao: inactive; Avidin bead fluor: 105; GSH fluor: inactive; RGS8-Gao reg: inactive; RGS16-Gao HTS: inactive; RGS4-Gao reg: inactive

Results for O=[N+]([O-])c1ccc2nc(SCc3ccccc3Cl)sc2c1 ?
RGS7-Gao: inactive; Avidin bead fluor: inactive; GSH fluor: inactive; RGS8-Gao reg: inactive; RGS16-Gao HTS: inactive; RGS4-Gao reg: inactive

What do the screens show for `O=c1/c(=C/c2ccccn2)sc2n1CN(c1ccccc1)CN=2`?
RGS7-Gao: inactive; Avidin bead fluor: inactive; GSH fluor: inactive; RGS8-Gao reg: inactive; RGS16-Gao HTS: inactive; RGS4-Gao reg: inactive

Results for O=C1c2cc(S(=O)(=O)NCCCO)ccc2-c2ccc(S(=O)(=O)NCCCO)cc21 ?
RGS7-Gao: inactive; Avidin bead fluor: inactive; GSH fluor: 251; RGS8-Gao reg: inactive; RGS16-Gao HTS: inactive; RGS4-Gao reg: inactive

How did O=C(NCCc1ccc(Cl)cc1)C1CCC(CNc2c(N3CCCCC3)c(=O)c2=O)CC1 (configuration not stated) do in these assays?
RGS7-Gao: inactive; Avidin bead fluor: inactive; GSH fluor: inactive; RGS8-Gao reg: inactive; RGS16-Gao HTS: inactive; RGS4-Gao reg: inactive

Results for CCOc1ccc2nc(SCC(=O)c3ccccc3)sc2c1 ?
RGS7-Gao: inactive; Avidin bead fluor: inactive; GSH fluor: 263; RGS8-Gao reg: inactive; RGS16-Gao HTS: inactive; RGS4-Gao reg: inactive

Results for Cc1ccc(S(=O)(=O)Nc2ccc3nc(N)sc3c2)cc1 ?
RGS7-Gao: inactive; Avidin bead fluor: 49; GSH fluor: inactive; RGS8-Gao reg: inactive; RGS16-Gao HTS: inactive; RGS4-Gao reg: inactive

Results for CC(C)N(c1ccccc1)c1ccc(NC(=O)C2CCCO2)cc1 (configuration not stated) ?
RGS7-Gao: inactive; Avidin bead fluor: inactive; GSH fluor: 266; RGS8-Gao reg: inactive; RGS16-Gao HTS: inactive; RGS4-Gao reg: inactive

What do the screens show for `Nc1nc(-c2ccc3c(c2)CCCC3)cs1`?
RGS7-Gao: inactive; Avidin bead fluor: inactive; GSH fluor: 263; RGS8-Gao reg: inactive; RGS16-Gao HTS: inactive; RGS4-Gao reg: inactive

What do the screens show for `O=C(O)c1ccccc1NS(=O)(=O)c1ccc2c3c(cccc13)C(=O)N2`?
RGS7-Gao: inactive; Avidin bead fluor: 75; GSH fluor: inactive; RGS8-Gao reg: inactive; RGS16-Gao HTS: inactive; RGS4-Gao reg: inactive

What do the screens show for `Cc1cc(C(=O)OCc2nnc(-c3ccccc3)o2)c(C)n1-c1ccccc1`?
RGS7-Gao: inactive; Avidin bead fluor: inactive; GSH fluor: 261; RGS8-Gao reg: inactive; RGS16-Gao HTS: inactive; RGS4-Gao reg: inactive

How did OC[C@@H]1CCCN1Cc1cn(-c2ccccc2)nc1-c1ccc2c(c1)OCO2 do in these assays?
RGS7-Gao: inactive; Avidin bead fluor: inactive; GSH fluor: inactive; RGS8-Gao reg: inactive; RGS16-Gao HTS: inactive; RGS4-Gao reg: inactive

Results for CC(=O)Nc1nnc(Cc2ccccc2)s1 ?
RGS7-Gao: inactive; Avidin bead fluor: inactive; GSH fluor: 264; RGS8-Gao reg: inactive; RGS16-Gao HTS: inactive; RGS4-Gao reg: inactive

What do the screens show for `CC1CN(C(=O)COC(=O)c2ccc(N(C)C)cc2)CC(C)O1` (configuration not stated)?
RGS7-Gao: inactive; Avidin bead fluor: inactive; GSH fluor: inactive; RGS8-Gao reg: inactive; RGS16-Gao HTS: inactive; RGS4-Gao reg: inactive

What do the screens show for `Cn1c(=O)c2c(nc(SCCN3CCOCC3)n2Cc2ccccc2Cl)n(C)c1=O`?
RGS7-Gao: inactive; Avidin bead fluor: inactive; GSH fluor: inactive; RGS8-Gao reg: inactive; RGS16-Gao HTS: inactive; RGS4-Gao reg: inactive

How did COc1ccccc1-c1cc(C(=O)NCc2ccc(F)cc2)no1 do in these assays?
RGS7-Gao: inactive; Avidin bead fluor: inactive; GSH fluor: inactive; RGS8-Gao reg: inactive; RGS16-Gao HTS: inactive; RGS4-Gao reg: inactive

Results for COc1cccc(C(=O)N2CCN(C(=O)Cc3ccccc3)CC2)c1 ?
RGS7-Gao: inactive; Avidin bead fluor: 54; GSH fluor: inactive; RGS8-Gao reg: inactive; RGS16-Gao HTS: inactive; RGS4-Gao reg: inactive

What do the screens show for `O=C(CSc1nccc(=O)[nH]1)NCc1ccco1`?
RGS7-Gao: inconclusive; Avidin bead fluor: inactive; RGS8-Gao reg: inactive; RGS16-Gao HTS: inactive; RGS4-Gao reg: inactive

What do the screens show for `CCCC(=O)Nc1ccc2oc(-c3ccc(OC)c(Br)c3)nc2c1`?
RGS7-Gao: inactive; Avidin bead fluor: 54; GSH fluor: inactive; RGS8-Gao reg: inactive; RGS16-Gao HTS: inactive; RGS4-Gao reg: inactive

How did Oc1cc(-n2cccn2)c(O)cc1-n1cccn1 do in these assays?
RGS7-Gao: inconclusive; Avidin bead fluor: inactive; RGS8-Gao reg: inactive; RGS16-Gao HTS: inactive; RGS4-Gao reg: inactive

How did CCCCSCc1ccc(C(=O)O)o1 do in these assays?
RGS7-Gao: inactive; Avidin bead fluor: inactive; GSH fluor: 131; RGS8-Gao reg: inactive; RGS16-Gao HTS: inactive; RGS4-Gao reg: inactive

Screens from PubChem.
